Source: PubChem BioAssay
FBA Mtb inh: inhibitors of M. tuberculosis fructose-bisphosphate aldolase; P9WQA3; purified M. tuberculosis FBA, fluorescence read-out; inhibition, % at 1 µM; 360,000 compounds, 2.3% hits; AID 588726; in the data active means inhibition above about 27%;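 further: 0% = vehicle and 100% = reference inhibitor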
Target sequence (P9WQA3 whole entry, looked up): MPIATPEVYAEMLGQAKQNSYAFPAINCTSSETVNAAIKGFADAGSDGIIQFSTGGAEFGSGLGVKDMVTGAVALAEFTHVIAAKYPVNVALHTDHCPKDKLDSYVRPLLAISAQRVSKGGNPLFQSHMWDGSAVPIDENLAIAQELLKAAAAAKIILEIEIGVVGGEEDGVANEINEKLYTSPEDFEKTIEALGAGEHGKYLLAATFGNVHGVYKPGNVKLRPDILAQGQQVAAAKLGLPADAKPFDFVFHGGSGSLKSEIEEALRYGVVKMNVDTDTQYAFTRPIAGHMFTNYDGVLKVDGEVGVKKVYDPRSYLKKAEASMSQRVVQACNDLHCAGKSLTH
BoNT-F LC inh: blocks Botulinum neurotoxin F light chain protease; inhibition, % at 10 µM; AID 588497; 360,000 compounds, 0.22% hits; Multiplex microsphere protease cleavage assay, flow cytometry; in the data active means inhibition above about 35%, passing the limit was not always enough; inconclusive means no clear call, values can overlap the other calls; further: plate controls were buffer without enzyme for full effect and enzyme alone for no effect
BoNT-A LC inh2: blocks Botulinum neurotoxin A light chain protease; inhibition, % at 10 µM; multiplex microsphere protease substrate cleavage, flow cytometry; AID 588499; 360,000 compounds, 0.17% hits; further: plate controls were buffer without enzyme for full effect and enzyme alone for no effect
Autofluor counter: compound fluorescence in toxin protease inhibitor counterscreen | compound autofluorescence counterscreen, microsphere flow cytometry; stronger effect = higher value | fluorescence intensity (test concentration not listed) | 360,000 compounds, 3.1% hits; in the data active means fluorescence intensity above about 16000; inconclusive means no clear call, values can overlap the other calls
GDH-TPI counter: counter-screen for M. tuberculosis FBA inhibitors: GDH-TPI coupled enzymes; GDH-TPI coupled enzyme counterscreen, NADH absorbance; inhibition, % at 4.8 µM; 360,000 compounds, 1.2% hits; AID 588335; in the data active means inhibition above about 30%;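 further: 0% = DMSO wells and 100% = wells lacking the enzyme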
Anthrax LF prot: blocks Bacillus anthracis lethal factor protease; P15917; multiplex microsphere protease cleavage assay, LF; inhibition, % at 10 µM; 360,000 compounds, 0.12% hits; further: plate controls were buffer without enzyme for full effect and enzyme alone for no effect
* hit, by the source's call; ? = inconclusive; . = no result given; + = active, no number. An excerpt weighted towards active compounds, which were near 6.7% of everything screened. Unless noted, no stated cut-off is given here; in the data, active means inhibition above about 30%; inconclusive means no clear call, values can overlap the other calls; inactive means below that.

SMILES	FBA Mtb inh	BoNT-F LC inh	BoNT-A LC inh2	Autofluor counter	GDH-TPI counter	Anthrax LF prot
CCc1cc2c(-c3ccccc3)cc(=O)oc2c(CN2CCOCC2)c1O	3	5	-1	3599	25	-2
Cc1ccc2nc(C)c(C(=O)NN=C3CCCCCC3)n2c1	3	10	1	1962	15	0
CCN(CC)Cc1c(O)c(Cl)cc2c3c(c(=O)oc12)CCCC3	+	0	0	3693	15	3
Cn1c(=O)c(-c2ccccc2[N+](=O)[O-])c(Cl)c2ccccc21	-1	-10	4	3111	18	18
Cc1ccc(NC(=O)Cn2cccc2)c(Br)c1	4	-2	-1	23334*	3	-2
Cc1cccc(N2CCN(C(=O)c3ccc(CS(=O)(=O)c4ccccc4C)o3)CC2C)c1 (stereo not drawn)	0	1	?	21673*	9	-2
O=C(O)CCCCCNC(=O)c1ccncc1	-1	0	?	19428*	7	-5
Nc1cc(=O)[nH]c(SCC(=O)Nc2ccc3c(c2)CCC3)n1	2	1	-1	4265	4	2
Cc1ccc([N+](=O)[O-])cc1NC(=O)CCc1ccccc1	-3	0	-1	5382	-3	4
CCN1/C(=C\C=C\C2=[N+](CC)c3ccccc3C2(C)C)C(C)(C)c2ccccc21	-3	-28	92*	3370	4	29
CCOC(=O)C1=NN(c2ccc(F)cc2)C2=NC(C)=C(C(=O)OC)C(c3cccs3)N12 (stereo not drawn)	1	6	1	5733	-8	3
COc1cc(C)c(Cl)c(C)c1S(=O)(=O)NC1CC(C)(C)NC(C)(C)C1	6	-4	0	4232	5	-3
N#CC1=C(SCc2ccccc2)NC(=O)CC1c1ccco1 (stereo not drawn)	0	-2	0	20548*	-6	-5
O=C(CNC(=O)c1ccncc1)N/N=C/c1ccc(O)cc1O	0	2	-1	4153	39*	-2
N=c1c2c(n(Cc3ccc(Cl)cc3)c3c1CCC3)CCC2	0	-1	-2	20485*	-14	-1
Cc1nn(-c2ccccc2[N+](=O)[O-])c(=O)c2ccccc12	-2	1	-1	4554	1	-3
COc1ccc(/C=C/C(=O)Nc2ccncc2)cc1OC	22	3	0	4925	15	-4
Cc1cc(C)c2c(C)nn(-c3ccccc3)c2n1	23	-35	-2	3126	3	-7
O=C(Nc1ccc2c(c1)OCO2)C1CCCN(c2nc3ccccc3s2)C1 (stereo not drawn)	1	14	13	18282*	6	-3
Cc1ccc2nc(-c3ccccc3)c(Cc3cccc(Cl)c3)n2c1	9	-8	-1	6515	.	0
Cc1ccccc1C(=O)Nc1cccc(C(=O)N/N=C/c2ccccn2)c1	-1	7	-4	3278	5	-12
COc1cccc(NC(=O)CN(C)C(=O)c2ccc(COc3ccccc3)cc2)c1	-2	-3	-1	4478	-7	-3
CN(CCc1ccccn1)Cc1ccc(Cl)cc1Cl	8	-3	-4	24561*	-1	0
CN(C)C(=O)COn1c(SCC(=O)N(C)C)nc2ccccc2c1=O	-2	-1	0	20262*	-12	-4
N/C(=N\OC(=O)COc1ccc([N+](=O)[O-])cc1)c1ccncc1	5	-4	0	2088	-5	0
SMILES	FBA Mtb inh	BoNT-F LC inh	BoNT-A LC inh2	Autofluor counter	GDH-TPI counter	Anthrax LF prot
COc1ccc(-c2cnn3c4c(c(C)nc23)CCN4C2CCCC2)cc1OC	0	-4	-2	17372*	28	-2
COc1ccc(/C=C2/N=C(SC)NC2=O)cc1OC	-6	0	0	6083	40*	4
CCCc1cc(=O)oc2c(C)c(OCC(=O)N3CCC(C(N)=O)CC3)ccc12	24	-5	0	5775	25	3
COc1ccc(OCC(=O)NCc2n[nH]c(=O)c3ccccc23)cc1	3	0	1	?	15	1
Cc1nc2ncnn2c(C)c1CCC(=O)N1CCOCC1	-3	5	2	22539*	-9	-5
Cn1c(=O)c2cc(NC(=O)CCc3ccccc3)ccc2n1-c1ccccc1F	114*	2	0	3740	13	5
Cn1c(N2CCN(c3ccccn3)CC2)nc2c1c(=O)n(Cc1ccccc1Cl)c(=O)n2C	1	0	0	3506	-6	1
CC(Oc1ccc(Cl)cc1Cl)C(=O)NCCN1CCOCC1 (stereo not drawn)	-2	3	1	9737	1	-2
CCn1c(COc2ccc3c(c2)CCCC3)nnc1SCC(=O)Nc1nccs1	-5	1	0	20125*	-12	-2
O=C(COC(=O)c1cnc(Cl)c(Cl)c1)NC1CCCCCC1	0	4	3	8390	6	3
COc1ccc(/C=N/N=C(\N)c2nonc2N)cc1	0	-7	0	4038	16	1
COc1ccc(OCC(=O)Nc2cccc(S(=O)(=O)N(C)c3ccccc3)c2)c([N+](=O)[O-])c1	3	2	0	5491	-1	-4
COc1ccccc1NC(=O)c1ccc(S(=O)(=O)N2CCOCC2)cc1	-2	-4	?	22270*	5	-5
CCOc1cccc(CNC2CN3CCC2CC3)c1 (stereo not drawn)	0	-1	?	16409*	7	-2
Cc1ccc(NC2=NC(c3ccc(O)cc3)n3c(nc(C)cc3=O)N2)cc1 (stereo not drawn)	-1	-4	?	22829*	7	1
CC(Cc1ccccc1)N1C(=O)c2ccccc2C1=O (stereo not drawn)	-5	-12	-3	3721	-5	-11
Cc1ccccc1C(=O)Nc1ccc2c(c1)OCO2	-3	0	0	2889	-11	-5
O=C(Nc1ccc2ccccc2c1)c1cn(-c2ccccc2)nc1-c1cccs1	4	-7	0	16591*	7	-3
Cc1cc(/C=C(/C#N)C(=O)Nc2ccccc2)c(C)n1-c1cccnc1	0	-5	-1	3330	29	-3
